Screen size: about 310,000 compounds; about 14,000 (4.5%) showed an effect of 50% or more. Effects have a minus sign here. The sample as a whole holds a higher share of strong results than the screen did.
These compounds were tested against human ether-à-go-go-related gene (hERG) potassium channel (human, UniProt Q12809) (assay: primary screen, population patch clamp on CHO cells stably expressing hERG; higher = less effect of the substance).
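Also: peak tail current of the secondary pulse compared with the same well before compound.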

human ether-à-go-go-related gene (hERG) potassium channel, sequence (Q12809 whole entry, looked up): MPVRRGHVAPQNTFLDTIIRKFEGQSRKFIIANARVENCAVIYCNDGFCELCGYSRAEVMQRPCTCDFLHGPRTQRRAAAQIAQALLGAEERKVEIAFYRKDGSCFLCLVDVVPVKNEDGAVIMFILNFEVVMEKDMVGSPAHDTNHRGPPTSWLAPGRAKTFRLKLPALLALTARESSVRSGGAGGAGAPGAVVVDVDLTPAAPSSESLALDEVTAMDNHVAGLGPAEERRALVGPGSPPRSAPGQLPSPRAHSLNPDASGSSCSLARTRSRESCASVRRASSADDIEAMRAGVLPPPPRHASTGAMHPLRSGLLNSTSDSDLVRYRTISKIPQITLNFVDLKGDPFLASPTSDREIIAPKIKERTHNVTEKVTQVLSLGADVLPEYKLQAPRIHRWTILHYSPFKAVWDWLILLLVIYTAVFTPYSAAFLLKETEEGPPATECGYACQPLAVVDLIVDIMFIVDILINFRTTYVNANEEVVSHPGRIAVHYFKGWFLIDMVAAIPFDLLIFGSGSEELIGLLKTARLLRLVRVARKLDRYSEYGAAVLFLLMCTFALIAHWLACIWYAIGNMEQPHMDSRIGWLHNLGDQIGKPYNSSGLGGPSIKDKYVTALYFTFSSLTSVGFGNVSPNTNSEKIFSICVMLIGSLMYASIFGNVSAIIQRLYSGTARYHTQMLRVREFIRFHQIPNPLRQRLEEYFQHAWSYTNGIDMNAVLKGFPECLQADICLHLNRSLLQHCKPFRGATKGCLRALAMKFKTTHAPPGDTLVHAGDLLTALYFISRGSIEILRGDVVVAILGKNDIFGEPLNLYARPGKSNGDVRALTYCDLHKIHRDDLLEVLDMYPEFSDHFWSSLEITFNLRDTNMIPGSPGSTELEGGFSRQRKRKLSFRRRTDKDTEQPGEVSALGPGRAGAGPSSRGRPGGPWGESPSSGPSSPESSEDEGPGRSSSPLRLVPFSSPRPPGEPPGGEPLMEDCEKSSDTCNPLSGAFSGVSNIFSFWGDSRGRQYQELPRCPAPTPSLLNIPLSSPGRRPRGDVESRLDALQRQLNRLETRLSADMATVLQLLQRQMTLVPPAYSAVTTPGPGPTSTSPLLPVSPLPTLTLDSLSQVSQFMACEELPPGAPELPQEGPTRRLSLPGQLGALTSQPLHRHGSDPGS

Row | SMILES | hERG current change (%, negative = inhibition) at 10uM
1 | CCOc1cc(/C=N/O)ccc1OS(=O)(=O)c1ccc(C)cc1 | -5.21%
2 | Cc1ccccc1C(=O)NNC(=O)/C=C\C(=O)O | -11.1%
3 | CCc1ccc(-c2nnn(Cc3nc4ccccc4s3)n2)cc1 | -10.3%
4 | CC(=O)Nc1ccc2nc(-c3cccn3C)[nH]c2c1 | 12.8%
5 | COc1ccc(C)cc1NC(=O)C(OC(=O)Cn1cnc2c1c(=O)n(C)c(=O)n2C)c1ccccc1 (stereo not drawn) | -7.98%
6 | COCCn1c(N)c(Sc2ccc([N+](=O)[O-])cc2)c(=O)[nH]c1=O | -46.5%
7 | CC(=O)c1c(N2CCN(C)CC2)nc(=S)n(-c2cc(C)ccc2C)c1C | 28.7%
8 | CCCCn1c(SCC(=O)NCc2ccccc2)nc2ccc(N3CCOCC3)cc2c1=O | -13.9%
9 | CC(C)(C)OC(=O)N[C@@H](CCCCNC(=O)OCc1ccccc1)c1nnc([C@H](CCCCNC(=O)OCc2ccccc2)NC(=O)OC(C)(C)C)o1 | -22.6%
10 | Cc1cc(Nc2ccccc2C(=O)O)n(-c2ccc([N+](=O)[O-])cc2)n1 | 4.19%
11 | CCN(CC(=O)Nc1c(F)cccc1F)C(=O)c1cccnc1SC | 6.33%
12 | COCCCNC(=S)N1CCC(NC(=O)c2ccco2)CC1 | -4.82%
13 | COCCN(C(=O)c1csnn1)C(C(=O)NC1CCCC1)c1ccccc1 (stereo not drawn) | 3.23%
14 | Clc1ncccc1-c1nc2ccccc2n1Cc1ccccc1 | -33.5%
15 | COc1ccc(C(=O)Nc2ccc(NC(C)=O)cc2)cc1S(=O)(=O)N1CCCCC1C (stereo not drawn) | 1.47%
16 | Cc1ccc(C)c(N2CCN(C(=O)c3ccc4nc(-c5ccco5)c(-c5ccco5)nc4c3)CC2)c1 | 21.1%
17 | Br.CCC(C)N1Cc2ccccc2C1=N (stereo not drawn) | 2.75%
18 | CC(C)CC1c2[nH]c3ccccc3c2CCN1C(=O)CCC(=O)N(C)C (stereo not drawn) | 3.88%
19 | COc1ccc(CCn2c(C)cc(C(=O)CSc3nnnn3C)c2C)cc1 | 0.08%
20 | Cc1c(Cl)cccc1NC(=S)NCCc1ccccn1 | 9.25%
21 | CCc1ccc(NC(=O)CSc2nc(=O)n(CCCN(C)C)c3c2CCC3)cc1 | -42.3%
22 | CCn1c(C(=O)NCc2cccnc2)cc2sc(Cl)cc21 | -57.2%

Row | SMILES | hERG current change (%, negative = inhibition) at 10uM
23 | COc1cccc(NC(=O)CN2CCC(C)CC2)c1 | 1.52%
24 | O=C(CNC(=O)c1ccc(F)cc1)NCc1ccccn1 | -1.73%
25 | O=C(Cn1nc(Cl)nc1Cl)c1ccc([N+](=O)[O-])cc1 | 1.69%
26 | COc1ccc(NC(=O)CNCCC2=CCCCC2)cc1 | 7.2%
27 | Cc1ccccc1C(=O)N1CCN(c2ncnc3c2cnn3-c2ccccc2)CC1 | -9.76%
28 | Cc1cccc(-c2cc3nc(C)cc(C)n3n2)c1 | 2.6%
29 | COc1ccc2cc(C3CC(c4ccco4)=NN3S(=O)(=O)c3ccccc3)c(Cl)nc2c1 (stereo not drawn) | 4.38%
30 | Cc1nc2nc(C)c(CCC(=O)NCCC3=CCCCC3)c(C)n2n1 | 4.49%
31 | O=C(OCCOCCN=C1NS(=O)(=O)c2ccccc21)c1ccccc1 | 2.47%
32 | Cc1ccccc1-n1c(-c2ccoc2)nc2ccccc2c1=O | 6.09%
33 | CCCCNC(C(=O)Nc1ccc([N+](=O)[O-])cc1Br)c1ccccc1 (stereo not drawn) | 5.72%
34 | COc1ccc([N+](=O)[O-])cc1N(CC(O)CN1CCCC1)S(=O)(=O)c1ccc(C)cc1 (stereo not drawn) | -2.85%
35 | O=C(COc1ccc(Br)cc1)NCCCn1ccnc1 | -20.1%
36 | CCC(=O)N1CCc2cc(S(=O)(=O)CCC(=O)NCc3cccc(OC)c3)ccc21 | 13.8%
37 | CCCc1cc(N2CCCC(C(=O)Nc3cc(Cl)ccc3OC)C2)n2ncnc2n1 (stereo not drawn) | -70.8%
38 | Cc1ccc(C(=O)N2CCN(c3ccc(F)cc3)CC2)cc1S(=O)(=O)N1CCCCC1 | -54%
39 | CSc1nnc2c(n1)OC=Nc1ccc(Br)cc1-2 | -11.7%
40 | CCn1cc(C(=O)N2CCCC(C(=O)c3ccc4ccccc4c3)C2)cn1 (stereo not drawn) | -18.1%
41 | Fc1ccc(-[n+]2nc(Nc3ccccc3)sc2-c2c3ccccc3cc3ccccc23)cc1.[Cl-] | 18.2%
42 | Cc1c(C(=O)NCCN2CCOCC2)oc2ccc(Br)cc12 | -15%
43 | O=C(Cn1c(SCC(=O)N2CCCc3ccccc32)nc2ccccc21)N1CCCC1 | -13.2%
44 | Cc1ccc(C)c(NC(=O)COC(=O)Cc2ccsc2)c1 | 33.1%

Row | SMILES | hERG current change (%, negative = inhibition) at 10uM
45 | COc1ccc(Cl)cc1C(=O)C1CCCN(Cc2cnc(C)s2)C1 (stereo not drawn) | -38.1%
46 | CC(Nc1ccc(F)cc1)=[N+](C)CCNS(=O)(=O)c1ccc(Cl)cc1.[I-] | -68.4%
47 | CCOc1ccc(NC(=O)CN(C)C(=O)C2CCCC2)cc1OCC | 27.8%
48 | COc1ccccc1N1CCN(CC(O)COc2ccc3c(c2)OCO3)CC1.Cl (stereo not drawn) | -33.7%
49 | O=C1Nc2ccc([N+](=O)[O-])cc2OC1CCN1CCN(c2ccccc2)CC1 (stereo not drawn) | -47.4%
50 | CCC1CCCCN1CCCNC(=O)c1ccc(CS(=O)(=O)c2ccccc2OC)o1 (stereo not drawn) | 6.46%
51 | O=C(NCC1CCCN(C(=O)c2cccnc2)C1)c1ccc(-c2ccccc2)cc1 (stereo not drawn) | -26.8%
52 | COc1ccc(CCN(C)C(=O)CSc2nnc(-c3ccco3)o2)cc1OC | -21.3%
53 | O=C(CN1CCN(Cc2ccccc2Cl)CC1)N/N=C/C=C/c1ccccc1[N+](=O)[O-] | -71.6%
54 | COc1ccc(OCCCC(=O)NCCc2ccccc2)cc1 | -7.79%
55 | COc1ccccc1CNCc1ccc(OC)c(OC)c1OC.O=C(O)C(=O)O | -8%
56 | Cc1ccc2nc3c(cc(C(=O)NCCc4ccccc4)c(=N)n3CCN3CCOCC3)c(=O)n2c1 | -76.7%
57 | Cc1cccc(C)c1NC(=O)COC(=O)c1cc(=O)c2ccccc2o1 | 5.2%
58 | C=CCn1cccc(C(=O)Nc2ccc(SC)cc2)c1=O | -15%
59 | Cc1ccc(CNC(=O)/C=C/c2ccc(S(=O)(=O)NCc3ccco3)cc2)cc1 | -1.37%
60 | Cc1ccc(C)c(NC(=O)CN(C)C(=O)c2ccc(Cl)nc2)c1 | -7.48%
61 | Cc1cccc(-c2nsc(SCC(=O)c3ccc(Cl)cc3)n2)c1 | 23.3%
62 | CCN(CC1CCCN(CCc2cccc(F)c2)C1)C(=O)c1cc2ccccc2o1 (stereo not drawn) | -79.6%
63 | Cc1ccc(-c2cc(C(=O)NCCCn3ccnc3)c3cc(Br)ccc3n2)o1 | -73.8%
64 | CCN1CCN(C2=C(NS(=O)(=O)c3ccc(Br)cc3)C(=O)c3ccccc3C2=O)CC1 | -61.5%
65 | Cc1cccc(Nc2ccc(S(=O)(=O)N3CCOCC3)cc2[N+](=O)[O-])c1 | -30.2%
66 | CCCCN1C(=O)/C(=C/c2ccc(N(C)C)cc2)C(=O)N(Cc2ccco2)C1=O | 7.86%

Row | SMILES | hERG current change (%, negative = inhibition) at 10uM
67 | C=CCN(C(=O)CNC(=O)c1ccco1)C(C(=O)NC1CCCCC1)c1ccccc1 (stereo not drawn) | 1.1%
68 | COc1cc2c(C(=O)Nc3ccc4c(c3)OCO4)cn(CC(C)C)c(=O)c2cc1OC | -2.44%
69 | CCCOc1cccc(C(=O)Nc2cccc(NC(=O)c3ccco3)c2)c1 | -21.8%
70 | COc1ccc2[nH]c3c(=O)n(/N=C/c4ccc(OC)c(CN5CCCC5)c4)c(C)nc3c2c1 | -45.3%
71 | Cc1ccc(S(=O)(=O)N(C)C)cc1NC(=O)COC(=O)C1CCN(S(=O)(=O)c2cccs2)CC1 | -81.9%
72 | CC1CCC2CCCCC2N1C(=O)c1cc([N+](=O)[O-])cc([N+](=O)[O-])c1 (stereo not drawn) | 2.18%
73 | O=C(CCc1nnc2n(Cc3ccc(Cl)cc3)c(=O)c3ccccc3n12)N1CCN(c2ccccn2)CC1 | -57%
74 | COCCn1c(SCC(=O)Nc2cccnc2Cl)nc2cc(Cl)ccc2c1=O | -29.6%
75 | CC(C)Oc1cccc(NC(=O)c2cnccc2C(F)(F)F)c1 | -0.311%
76 | CCCN(CCC)CCCNC(=O)c1cn(CC)c2ccc(S(=O)(=O)N(C)C3CCCCC3)cc2c1=O | -74.3%
77 | O=C(NCCCc1ccccc1)c1cc([N+](=O)[O-])ccc1Cl | -12.3%
78 | O=C(c1ccc(C(F)(F)F)cc1)C1CCCN(Cc2cccn2-c2ncccn2)C1 (stereo not drawn) | -80.3%
79 | CCN1CCN(CCc2nc3cc(NC(=O)COc4ccccc4)ccc3n2C)CC1 | -49.8%
80 | CN1CCN(S(=O)(=O)c2cccc(C(=O)N3CCN(c4ccccc4F)CC3)c2)CC1 | -0.195%
81 | Cc1nnc(NC(=O)c2cc(S(=O)(=O)N3CCCCC3)ccc2Cl)s1 | 14.6%
82 | O=C(O)CCCC(=O)N(Cc1ccccc1)Cc1ccccc1 | 30.4%
83 | Cc1oc(-c2ccc(Cl)cc2)nc1CSCC(=O)NC1CCN(Cc2ccccc2)CC1 | -73.1%
84 | CC(C)OCCCN1C=C2C(=O)C(C)(OC(=O)CCc3ccccc3)C(=O)C=C2C=C1c1ccc(C#N)cc1 (stereo not drawn) | -71.3%
85 | CN1CCN(c2ncnc3c2cnn3C)CC1 | 19.5%
86 | CN(C)C(=O)COC(=O)[C@H](Cc1ccccc1)NC(=O)c1ccco1 | 7.23%
87 | CCCCN=C1CC(C)(C)CC(=O)/C1=C(/O)CCCN1C(=O)c2ccccc2C1=O | -61.4%
